# In the library only some 2.3% were active in any assay of this set; here they are far more common.
# A549 tox = Nrf2 qHTS screen for inhibitors: counterscreen for cytotoxicity | A549 ARE-Fluc cells, CellTiter-Fluor viability, 18-24 h | Potency, µM (highest dose often 46 µM), for the others: at the highest dose activity change, negative = cytotoxicity, actives largely listed as inhibitors | hit rate 0.16% among 390,000 | AID 504648, 2011; also: potency is read from the fitted curve at half-maximal effect; % is scaled to controls: 0 for no effect and ±100 for the full control effect
#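 Cytotoxicity counterscreen: CellTiter-Fluor fluorescence was measured in A549 ARE_Fluc cells after 18-24 h of compound exposure in a concentration series. The subsequent BugLite luminescent read reports ARE-luciferase activity.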
# miR-21 act = qHTS Assay for Modulators of miRNAs and/orActivators of miR-21 | HeLa miR-21 FLuc reporter, luciferase, 48 h | Potency, µM (doses to about 38.3 µM), for inactives: top-dose activity change, positive = activation, actives largely listed as activators | 340,000 tested, under 10 active;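 also: % of control where 0% means no effect; miR-21 action dims this reporter so a rising signal means less miR-21 action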
#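 HeLa cells endogenously expressing miR-21, stably carrying CMV-driven firefly luciferase with a downstream miR-21 binding site, 2000 cells/well. Titrations up to approximately 40 uM, 48 hours; luciferase luminescence read.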
# Mito fusion yeast = qHTS Assay for Small Molecule Inhibitors of Mitochondrial Division or Activators of Mitochondrial Fusion; S. cerevisiae fusion-defective mutant growth rescue, CellTiterGlo 48 h; Potency, µM (highest dose often 46.1 µM), inactives show top-dose growth rescue (activation), hits mostly activators; hit rate 0.23% among 320,000; also: potency is read from the fitted curve at half-maximal effect; % of control where 0% means no effect; nearly all actives have a fitted effect of over 45% in size
#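 Temperature-sensitive fusion-defective S. cerevisiae (e.g. fzo1-1, mgm1-5) were grown with compound in YPEG medium (3% ethanol, 3% glycerol) for 48 hours at 37C. Growth rescue was measured as viability by CellTiterGlo luminescence after 10 minutes at ambient.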
# Nrf2 ARE act = qHTS of Nrf2 Activators; Potency, µM (titrated, usually from 46.1 µM), without a hit: at the highest dose activation, actives largely listed as activators; AID 624171, 2012; hit rate 0.31% among 410,000; AREc32 ARE-luciferase reporter (MCF7-derived line), luminescence, 24 h; also: potency is read from the fitted curve at half-maximal effect; % of control where 0% means no effect; nearly all actives have a fitted effect of over 65% in size
#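 Cells of the AREc32 ARE-luciferase line are plated in OPTI-MEM containing 5% FBS and left overnight at 37 deg C. Compounds are pinned in, incubation continues 24 hr, and firefly luciferase signal is then measured.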
# Glioma ERSR ind = qHTS for Inducers of the Endoplasmic Reticulum Stress Response (ERSR) in Human Glioma: qHTS; Potency, µM, for the others: at the top dose activation, hits mostly activators; hit rate 0.02% among 420,000; U87-MG GRP78 promoter luciferase reporter, 16 h; also: potency is read from the fitted curve at half-maximal effect; series mostly up to about 76 µM; % of control where 0% means no effect; nearly all actives have a fitted effect of over 35% in size
#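 Stably transfected U87-MG human glioma cells carrying a GRP78-based luminescent sensor were seeded at 1000 cells/well, pin-dosed with compounds and incubated 16 h. Luciferase reagent was then added, and end-point luminescence was read after 10 min at room temperature.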
# Nrf2 block = Nrf2 qHTS screen for inhibitors; hit rate 2.1% among 360,000; AID 504444, 2011; A549 ARE-Fluc reporter, luciferase luminescence, 18-24 h; Potency, µM (top dose mostly 46 µM), without a hit: at the top dose activity change, negative = inhibition, usual class: inhibitors; also: potency is read from the fitted curve at half-maximal effect; % is scaled to controls: 0 for no effect and ±100 for the full control effect; nearly all actives have a fitted effect of over 60% in size
#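 Cells were seeded and rested 2 h, then exposed to compounds for 18-24 h. CellTiter-Fluor was read first as a viability measure. BugLite was added 15 min before the final luminescent read of ARE-luciferase activity in A549 cells.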
# Starred values were filed as active, the others as inactive; ? = inconclusive; nt = not tested or not shown; ! = repeats disagree; [ ] = remark or other dose. Calls follow the shape of the dose curve; as a rule, active = well fitted curve in the direction sought with a large enough effect; inconclusive = small, poorly fitted or top-dose-only effect, or another doubt; inactive = no such curve, though single readings can be large; an effect the other way counts as inactive or inconclusive.
SMILES,A549 tox,miR-21 act,Mito fusion yeast,Nrf2 ARE act,Glioma ERSR ind,Nrf2 block
CC(=O)c1c(N2CCCCC2)nc(=S)n(Cc2ccccc2)c1C,2%,0%,-8%,0%,-2%,-11%
Cc1cccc(-n2c(C)cc(C(=O)NC3CCCCC3)c2C)c1,-22%,-26%,?,?,3%,-21%
Fc1cccc(CNc2ncnc3cc(Cl)ccc23)c1F,-3%,13%,-9%,11%,3%,18µM*
COc1ccc(OC)c(CNn2c(-c3cccc(C)c3)nc3ccccc3c2=O)c1,-14%,3%,1%,-1%,2%,18µM*
O=C(N/N=C/C(Br)=C/c1ccccc1)C1CC1,-3%,-28%,4%,20µM*,4%,?
C=CCC[C@H](Cc1ccc(F)cc1)C(=O)OC[C@@H](C)NC(=O)[C@@H](CC=C)CC(=O)N[C@H](CO)Cc1ccccc1,?,nt,nt,0%,-1%,21µM*
CC(=O)Oc1cccc2c1C(=O)c1c(OC(C)=O)cc(C(=O)O)cc1C2=O,21µM*,10%,1%,0%,-3%,?
Cc1ccc(-c2nc(=Nc3c(C)cc(C)cc3C)sn2-c2ccccc2)cc1,-30%,nt,nt,nt,-3%,23µM*
CCOC(=O)c1cnc(-c2ccccc2)nc1Oc1ccccc1,-1%,-7%,6%,13µM*,-4%,nt
CCCCN1C(Nc2ccccc2)=NC[C@@H]1C,5%,nt,7%,0%,-7%,6%
CSc1ncc(Cl)c(C(=O)Nc2ccc(S(=O)(=O)N3CCC(C)CC3)cc2)n1,-9%,?,nt,0%,-2%,21µM*
CCOc1ccccc1NC(=O)CSc1nccn1-c1ccc(Cl)cc1,17%,3%,nt,-1%,0%,nt
CSc1ccc(NC(=O)N2CCC(C(=O)c3ccc(F)cc3)CC2)cc1,-8%,10%,20%,2%,0%,16µM*
COc1ccc(NC(=O)N2CCC(C(=O)c3ccc(F)cc3)CC2)cc1,10%,-15%,2%,0%,-3%,-15%
O=S(=O)(NC1CCCCC1NCc1ccco1)c1ccc(Cl)cc1 (configuration not stated),-3%,-3%,-2%,2%,-4%,13%
C/C(=N\NC(=O)c1nnn(-c2nonc2N)c1-c1ccccc1)c1ccccc1O,-7%,?,-3%,-1%,-7%,4.6µM*
COc1ccc(-n2cc(-c3ccc4c(c3)OCO4)n(CC(=O)Nc3cccc(C)c3)c2=O)cc1,-3%,3%,nt,1%,1%,-11%
COc1ccccc1C=C1SC(=S)NC1=O,-17%,nt,nt,0%,0%,-2%
O=C(/C=C1\NC2(CCCC2)Cc2ccccc21)C(=O)N/N=C/c1ccccc1O,?,27%,2%,0%,-1%,15µM*
CC(Oc1ccc2c3c(c(=O)oc2c1)CCC3)C(=O)NCc1cccnc1 (configuration not stated),2%,-4%,0%,-1%,-4%,-1%
CC(C)N(CC(=O)Nc1ccc(Cl)cc1C(F)(F)F)C(=O)CCl,?,12%,-22%,?,-15%,13µM*
Nc1ccc(N2CCCCC2)c(S(=O)(=O)Nc2ccccc2Cl)c1,1%,-1%,26%,3%,7%,-11%
O=C(c1ccco1)c1cn(CCOc2ccc(F)cc2)c2ccccc12,-27%,2%,nt,4%,0%,23µM*
COc1cc2[nH]c3c(N4CCN(c5ccccn5)CC4)ncnc3c2cc1OC,-7%,19%,-5%,4%,-13%,?
Clc1nc(-c2ccccc2)cc(-c2ccccc2)n1,2%,-6%,-2%,8.9µM*,0%,11%

# Assay outcomes: PubChem, National Center for Advancing Translational Sciences (NCATS)
